Source: PubChem
Hits are enriched below; roughly 5.2% of the tested compounds scored in any of these assays.
TSHR ag – activates the human thyroid stimulating hormone receptor | P16473 | HEK293-CNG-TSHR cells (CNG channel as cAMP sensor), membrane potential dye, cAMP | Potency, µM (top dose mostly 57.1 µM), inactives show top-dose activation, most hits filed as activators | 0.48% of 73,000 active | AID 926; active = well fitted activation curve with a large enough effect in the main read-out, with a control signal flat, not every such curve was filed as active; inconclusive = small, poorly fitted or top-dose-only effect, or a change in a side signal; inactive = no such curve, though single readings can be large or run the other way; % of control where 0% means no effect;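 also: the control signal comes from parental cells without the receptor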
Target sequence (P16473 whole entry, looked up): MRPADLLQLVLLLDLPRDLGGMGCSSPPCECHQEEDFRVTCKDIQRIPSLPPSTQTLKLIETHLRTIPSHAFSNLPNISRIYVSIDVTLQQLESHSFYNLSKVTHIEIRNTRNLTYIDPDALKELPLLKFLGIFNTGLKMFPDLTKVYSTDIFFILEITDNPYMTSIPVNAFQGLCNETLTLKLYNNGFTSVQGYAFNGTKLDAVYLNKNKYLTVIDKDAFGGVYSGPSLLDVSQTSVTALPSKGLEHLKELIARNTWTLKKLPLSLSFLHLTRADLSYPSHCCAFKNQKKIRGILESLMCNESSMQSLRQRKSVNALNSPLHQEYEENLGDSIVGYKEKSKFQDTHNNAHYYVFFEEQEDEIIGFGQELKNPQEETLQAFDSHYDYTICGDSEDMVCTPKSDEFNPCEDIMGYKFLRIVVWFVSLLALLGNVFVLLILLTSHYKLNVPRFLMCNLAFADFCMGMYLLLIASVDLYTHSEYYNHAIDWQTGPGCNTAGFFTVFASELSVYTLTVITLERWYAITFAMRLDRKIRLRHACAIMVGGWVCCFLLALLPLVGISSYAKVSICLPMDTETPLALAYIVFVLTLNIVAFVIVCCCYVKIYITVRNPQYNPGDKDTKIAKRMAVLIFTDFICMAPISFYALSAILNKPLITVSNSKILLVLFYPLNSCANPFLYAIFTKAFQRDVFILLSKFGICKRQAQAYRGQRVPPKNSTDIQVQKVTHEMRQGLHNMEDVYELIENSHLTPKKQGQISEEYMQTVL
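cAMP rise detected as CNG-channel membrane depolarization by fluorescent dye (emission 590 nm), 30 min after compound, following 60 min dye loading containing 100 uM RO 20-1724 at room temperature. Cells: TSHR/CNG HEK 293, with parental CNG HEK 293 as control.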
Bst PK mod – alters activity of Bacillus stearothermophilus pyruvate kinase; purified pyruvate kinase, luminescence ATP production; ribose 5-phosphate activator present at AC10; Potency, µM; 1.2% of 51,000 active; AID 361; in the data active = potency below about 11 µM; inconclusive = mostly about 12 µM to 25 µM;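 the screen sought inhibitors and activators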;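 also: scaled between full activation by ribose 5 phosphate and full inhibition by luteolin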
Luciferase inh – firefly luciferase inhibition | P08659 | purified firefly luciferase, luminescence, 8 min | Potency, µM (top dose mostly 57.1 µM), for inactives: top-dose activity change, negative = inhibition, actives largely listed as inhibitors | 2.2% of 72,000 active | AID 411; also: % is scaled to controls: 0 for no effect and ±100 for the full control effect; nearly all actives have a fitted effect of over 40% in size
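Compounds were tested as concentration series (qHTS) against purified P. pyralis luciferase with luciferin and 10 uM ATP in 50 mM imidazole pH 7.2, 50 mM KCl, 7 mM MgCl2, 0.01% Tween 20, 0.05% BSA. Luminescence was read after 8 min at ambient temperature.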
HEK293 cAMP ctrl – raises cAMP in parental HEK293 cells, TSHR agonist counter-screen; parental HEK293 CNG cAMP sensor, membrane potential fluorescence; Potency, µM (doses to about 57.1 µM), for the others: top-dose activation, hits mostly activators; 2.5% of 73,000 active; AID 938; also: % of control where 0% means no effect; nearly all actives have a fitted effect of over 55% in size
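Parental HEK 293 cells stably expressing a cAMP-gated CNG channel were loaded with membrane potential dye containing 100 uM RO 20-1724 for 60 min. Compound added for 30 min; depolarization read as fluorescence intensity at 590 nm.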
* marks the source's active call; other numbers are inactive results; i = inactive; ? = inconclusive; . = not tested or not shown; [ ] = remark or other dose. Unless noted, calls follow the shape of the dose curve; as a rule, active = well fitted curve in the direction sought with a large enough effect; inconclusive = small, poorly fitted or top-dose-only effect, or another doubt; inactive = no such curve, though single readings can be large; an effect the other way counts as inactive or inconclusive. Potency is read from the fitted curve at half-maximal effect.

SMILES	TSHR ag	Bst PK mod	Luciferase inh	HEK293 cAMP ctrl
CCCCCCC1CC(CSc2ncn[nH]2)OC1=O (stereo unspecified)	17.0%	>57	-0.3%	26.4%
CC(=O)N1[C@H](C)C=C[C@]1(Cc1ccccc1)C(=O)NCCc1c[nH]c2ccccc12	0.5%	.	.	28.0%
Cc1nc2sc3c(NCc4ccco4)ncnc3c2c2c1COC(C)(C)C2	.	>25.6	-0.8%[25.5 µM]	.
COc1cccc(-c2ccc3ncnc(N(C)C)c3c2)c1	?	.	-5.1%[2.29 µM]	25.1µM*
CCn1c(SCC(=O)Nc2ccccc2N2CCOCC2)nnc1-c1ccccc1	-0.3%	>57	3.5%	6.1%
Cc1csc(NC(=O)C(NS(=O)(=O)c2ccc(Br)s2)c2ccccc2)n1 (stereo unspecified)	10.6%	>57	2.1%	-0.4%
COCCNc1nc(C)nc2c1nc(-c1ccccc1)n2CCN(C)C	6.1%	.	.	7.8%
CCCCC(=O)NC1(C(F)(F)F)C(=O)N(Cc2ccco2)C(C)=C1C(=O)OC (stereo unspecified)	15.8µM*	>57	2.4%	3.0%
CCCn1cnc2cc(NCc3ccccn3)ccc21	1.1%	.	15.8µM*	3.5%
CCCn1c(=O)c2ccccc2n2c(SCCOc3ccccc3)nnc12	?	.	2.0%	10µM*
COc1cccc(OCCSc2nnc3sc4ccccc4n23)c1	?	.	-14.1%	15.8µM*
COc1ccc(-c2cc(C(=O)OCC(=O)N(C)C)c3ccccc3n2)cc1	11.6%	9.83*	20µM*	12.5%
CCOc1ccc(-c2cc(CCCC(=O)NCc3cccnc3)no2)cc1	?	.	12.6µM*	?
Cc1cc(C)c(NC(=O)C2CCCN2CCO)c(C)c1 (stereo unspecified)	-0.3%	>57	-0.1%	8.2%
COCCN(CCOC)C(=O)c1cc2c(=O)n3ccccc3nc2s1	11.0%	>57	3.0%	1.7%
COc1ccc(-c2nc3c(Br)c(N)c(Br)cc3o2)cc1	.	?	2.51µM*	.
O=C(CSc1ncnc2sc3c(c12)CCCC3)c1ccco1	?	.	31.6µM*	?
CCOC(=O)c1cnc2c(-c3ccccc3)c(C)nn2c1N	?	>57	1.1%	?
O=C(c1cccc(F)c1)N1CCN(c2cccc(C(F)(F)F)c2)CC1	24.5%	>57	2.7%	14.5%
COC(=O)[C@@]1(Cc2ccccc2)[C@H]2c3cc(C(=O)N4CCCC4)n(Cc4ccc(O)c(OC)c4)c3C[C@H]2CN1C(=O)c1ccccc1	?	.	.	1µM*
COc1ccc(OC)cc1	-7.3%	.	.	-13.5%
O=C(CSc1nnc(-c2ccc(Cl)s2)o1)N1CCCc2ccccc21	?	>57	-1.9%	3.98µM*
O=C(NCc1nc2ccccc2[nH]1)c1cccs1	?	.	-5.0%	5.01µM*
O=C(CSc1nc2ccccc2c(=O)n1-c1ccc(Cl)cc1)c1ccco1	?	>57	4.0%	25.1µM*
CCCCN1C(=O)/C(=C2\SC(N3CCCCC3)=NC2=O)c2ccccc21	-10.3%	.	7.94µM*	-12.9%
SMILES	TSHR ag	Bst PK mod	Luciferase inh	HEK293 cAMP ctrl
CC(=O)Oc1c2occc2cc2ccc(=O)oc12	7.3%	.	-1.6%	8.3%
COc1ccc(C(c2nnnn2C(C)(C)C)N2CCN(c3nc4ccccc4s3)CC2)cc1 (stereo unspecified)	10µM*	>57	1.3%	29.5%
Cc1ccc(C(=O)Nc2nncs2)cc1S(=O)(=O)N1CCOCC1	7.4%	>57	-4.4%	17.3%
Fc1ccc(Cn2nnc(-c3ccc(CN4CCOCC4)cc3)n2)cc1	10.2%	>11.4	-0.8%	23.9%
O=C(c1cccc(C(=O)N2CCN(c3ccccc3)CC2)c1)N1CCN(c2ccccc2)CC1	?	.	1.5%	?
CC(C)Nc1ncnc2c1cnn2-c1ccc(Cl)cc1	-10.3%	.	2.51µM*	-9.6%
CN(C)c1ccc(-c2nc3ccccc3n2C)cc1	-8.1%[11.4 µM]	1.11*	0.631µM*	-24.0%
CCOc1ccc(-c2nc(-c3ccccc3C)no2)cc1	9.5%	7.99*	2µM*	17.5%
COc1ccc(-n2c(C)cc(C(=O)CSc3nnc(-c4ccoc4C)n3C)c2C)cc1	?	>57	-0.7%	31.6µM*
CC(C)c1ccc(NC(=O)c2cccnc2)cc1	-10.5%[11.4 µM]	.	15.8µM*	1.8%[11.4 µM]
COC(=O)c1oc2ccc(OC)cc2c1N	30.0%	.	?	-4.3%
O=C(NCc1ccc(F)cc1)C1CCN(C(=O)NCc2ccccc2)CC1	?	>57	-1.0%	3.98µM*
O=c1c2c(nc3c(-c4cccc5ccccc45)c[nH]n13)CCC2	30.0%	.	0.5%	17.2%
Cc1cc(C(=O)CSc2nncs2)c(C)n1-c1c(C)n(C)n(-c2ccccc2)c1=O	6.1%	>57	0.3%	4.7%
CCOC(=O)c1cnc(-n2nc(C)cc2C)nc1N(C)C	5.7%	11.1*	12.6µM*	6.8%
O=C(Nc1cccc(Br)c1)c1cc2ccccc2o1	?	.	7.94µM*	25.1µM*
CC(C)n1c(-c2ccc(N(C)C)cc2)nc2ccccc21	21.9%	.	12.6µM*	13.9%
COc1ccc(CN/C=C2\CCCCC2=O)cc1	11.9%	>57	-1.6%	7.0%
CC(=O)[C@H](CC(C)C)NC(=O)[C@@H](CC(C)C)NC(=O)[C@H](CC(C)C)NC(=O)OCc1ccccc1	?	.	-2.0%	25.1µM*
COc1ccccc1NC(=O)c1oc2ccccc2c1NC(=O)c1ccco1	?	>57	-0.8%	?
CC1=CC(=C2C(=O)c3ccccc3C2=O)C=C(C)N1Cc1ccco1	1.4%	?	12.6µM*	8.6%
CCOc1ccc(-c2cc(CCCC(=O)Nc3cccc(OC)c3)no2)cc1	23.5%	.	-28.5%	29.2%
COc1ccc(CNc2ccc(-c3ccc(OC)cc3)nn2)cc1	11.9%	>57	1.4%	-5.4%
Cn1c(=O)c(CCc2ccccc2)nc2cnc(OCc3ccccc3)nc21	?	.	0.7%[11.4 µM]	1µM*
CCCN(CCC)C(C(=O)Nc1cccc(OC)c1)c1ccccc1 (stereo unspecified)	?	>57	-0.8%	25.1µM*
SMILES	TSHR ag	Bst PK mod	Luciferase inh	HEK293 cAMP ctrl
O=c1c2c(nc3c(-c4ccc(Cl)cc4)c[nH]n13)CCCC2	-6.3%	3.25*	2.1%	15.4%
Cc1cc(C)n(-c2nc3ccccc3nc2Nc2ccc3c(c2)OCO3)n1	27.1%	.	-2.6%	0.7%
COc1ccc(-c2cc(CCCC(=O)NCCc3ccc(OC)cc3OC)no2)cc1	?	>57	-9.8%	?
Cc1cc(C(=O)Nc2cccc(C(=O)O)c2)oc1C	2.7%	i	15.8µM*	3.2%
COc1ccc(OC)c(-c2cc(C(=O)N3CCCc4ccccc43)no2)c1	?	>57	4.9%	?
O=C(CSC1=NCCS1)N1CCN(c2ccccc2)CC1	2.1%	>57	0.5%	14.3%
CN(C)c1cccc(-c2nnc(SCCCC#N)o2)c1	-0.1%	i	15.8µM*	-4.7%
CCOC(=O)c1cnc(SCC(=O)N2CCN(c3ccccc3)CC2)nc1N	14.1%	>57	-0.1%	9.6%
CCCCNc1nc(C)nc2c1nc(-c1ccccc1)n2CC1CCCN1CC (stereo unspecified)	?	.	.	15.8µM*
COC(=O)c1ccc(Cl)c(NC(C)=O)c1	-15.5%	>57	-0.4%	0.3%
COc1ccc(NC(=O)Nc2cccc(C)n2)cc1	?	.	15.8µM*	?
O=C(OCc1c(Cl)cccc1Cl)c1cnccn1	0.5%	4.74*	0.5%	4.8%
CC(C)(C)Nc1ncnc2c1cnn2-c1ccccc1	18.2%	.	5.01µM*	1.3%
